Results published in PubChem BioAssay (NCI).
About 83,000 compounds went through this panel and 20% of them were active in at least one assay; those are over-represented in the sample as a whole.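 Single-concentration screen, 48 h exposure, 96-well plates. Endpoint: percent growth. Below 10 = active.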 A number with no mark means an inactive call. Active and inactive are the calls of the source.

System: MDA-MB-468 breast
Experiment: NCI-60 one-dose screen, 48 h (100 = growth as untreated, 0 = no growth, -100 = all killed)
Details: 10 µM unless noted

Row | SMILES | growth
1 | O=C(c1ccc(-c2nc(CSc3nc4ccccc4s3)no2)cc1)N1CCSCC1 | 4.1% (active)
2 | COc1cc(/C=C/c2cc(/C=C/c3ccc(O)c(OC)c3)n(C(=O)Nc3ccc(Cl)cc3)n2)ccc1O | -26.4% (active)
3 | Brc1ccc2c(c1)c(-c1nc(-c3c[nH]c4ncccc34)cs1)cn2CCCN1CCCCC1 | -15% (active)
4 | C[C@@H](Oc1cc(-c2cnn(C3CCNCC3)c2)cnc1N)c1c(Cl)ccc(F)c1Cl | -79.8% (active)
5 | C=CC[N+]1(CC)CCN=C1CCCCCCCCCCCCCCCCC (stereo not given) | -82.6% (active)
6 | Cc1nc2n(c(=O)c1CCN1CCC(c3noc4cc(F)ccc34)CC1)CCC[C@@H]2O | 100%
7 | CCC(C)Oc1cc(/C=N/NC(=O)c2cnn3c2NC(c2ccccc2)C3)ccc1OC (stereo not given) | 19.1%
8 | COC(=O)/C=C1\SC(=Nc2ccc(C(F)(F)F)cc2)N(CCc2c[nH]c3ccccc23)C1=O | -66.3% (active)
9 | COc1ccc(N2CCN(c3nc(-c4ccccc4)c(C#N)c(=O)[nH]3)CC2)cc1 | 97.9%
10 | CC(=O)OC1C=CC(OC(C)=O)O1 (stereo not given) | 101%
11 | COC12CC(=O)C(C(C)=O)=C(O)C1(C)c1c(O)c(C)c(O)c(C(C)=O)c1O2 (stereo not given) | 68.9%
12 | CCN1CC2=C(Nc3nc(SC)[nH]c(=O)c3C2c2cc(OC)c(OC)c(OC)c2)/C(=C/c2cc(OC)c(OC)c(OC)c2)C1 (stereo not given) | 95.8%
13 | Cc1ccnc2c(OCc3ccccc3)cccc12 | 34.2%
14 | O=C1C(Nc2ccccn2)=C(I)C(=O)c2ncccc21 | -70.1% (active)
15 | COc1ccc2nc(Cl)c(Cn3nnc(Cc4ccccc4)n3)cc2c1 | 29.9%
16 | NS(=O)(=O)c1ccc(Nc2nc(SCc3ccccc3)nc3ccccc23)cc1 | 65.4%
17 | Nc1cc2c(cc1N)-c1cc(N)c(N)cc1C2 | 105%
18 | COc1cc(C2CC(c3ccc(C)cc3)=NN2C=O)ccc1Oc1ccnc2cc(Cl)ccc12 (stereo not given) | 58.4%
19 | CCOC(=O)C(=Cc1cccc(Cl)c1)C(=O)OCC | 37.9%
20 | O=C1CCC23OC(C(O)c4ccccc4N12)C1C(Br)=NOC13 (stereo not given) | 115%

Row | SMILES | growth
21 | COc1cnc2c(c1)C(=O)c1c-2n(CCCN2CCC(O)CC2)c(=O)c2cc(Cl)ccc12 | 38.5%
22 | Cc1ccc2c(C(C[N+](=O)[O-])c3ccccc3)c(-c3ccccc3)[nH]c2c1 (stereo not given) | -9.08% [9.5 µM] (active)
23 | CCOC(=O)C(C)(CSSCC(C)(NC(=O)c1ccc2ccccc2c1)C(=O)OCC)NC(=O)c1ccc2ccccc2c1 (stereo not given) | 109%
24 | COc1ccc(Cn2nc(-c3cc(OC)c(OC)c(OC)c3)c3c2CCc2cnoc2-3)cc1OC | -12.8% (active)
25 | CCOc1ccc(/C=N\N=C\c2ccc(OCC)cc2)cc1 | 77%
26 | c1cc(OCCN2CCCC2)ccc1CNc1ccc2nc(CCC3CCCCC3)[nH]c2c1 | 43.6%
27 | Cc1c(-c2ccc(O)cc2)n(Cc2ccc(OCCN3CCCCCC3)cc2)c2ccc(O)cc12 | 74%
28 | COc1ccc2c(c1)/C(=C1\S/C(=N/c3nnc(C)s3)NC1=O)C(=O)N2Cc1ccc(Cl)cc1 | 50.9%
29 | C[C@H]1[C@H](C)CC[C@]2(C(=O)NCC#CCN3CCN(C)CC3)CC[C@]3(C)C(=CC[C@@H]4[C@@]5(C)Cc6c([nH]c7ccccc67)C(C)(C)[C@@H]5CC[C@]43C)[C@H]12 | 90.1%
30 | O=C1c2ccccc2C(=O)c2c([N+](=O)[O-])ccc(Cl)c21 | -5.53% (active)
31 | CCN(CC)c1ccc(/C=N/NC(=O)c2ccc(S(N)(=O)=O)cc2)c(O)c1 | -0.911% (active)
32 | N=C(N)c1ccc(-c2ccc(/C=C/c3ccccc3)s2)cc1 | -67.3% (active)
33 | CN1CCN(Cc2ccc(NC(=O)c3cncc(C#Cc4ncc5ccccn45)c3)cc2C(F)(F)F)CC1 | 36.5%
34 | CC1=CC[C@@H]2CC[C@]3(C)[C@H](CC[C@@H]4[C@@]5(C)CCCNC(C)(C)[C@@H]5CC[C@]43C)[C@H]2[C@@H]1C | -47.2% (active)
35 | COc1ccc(C(=O)/C=C/c2cc(-c3cc(OC)c(OC)c(OC)c3)n[nH]2)cc1 | -66.1% (active)
36 | O=C(/C=C/c1ccccc1)n1c(-c2ccc(Cl)cc2)nc2ccccc21 | -6.61% (active)
37 | NS(=O)(=O)c1ccc(Nc2nc(N/N=C/c3ccccn3)nc(Nc3ccccc3)n2)cc1 | -29.7% (active)
38 | CN1CCN(Cc2ccc(NC(=O)c3cncc(C#Cc4cnc(N)c5cnccc45)c3)cc2C(F)(F)F)CC1 | 6.98% (active)
39 | CCCCCCOc1ccc(/C=N/Nc2cc(C)nc3ccc(Br)cc23)cc1 | -78.6% (active)
40 | CCOCc1cc(C(C)(C)C)ccc1O | 94.3%
